In the supplement of paper PMC12340641:
The full ranking holds about 1,000 compounds; the median of “relative growth recovery (pomalidomide 10 uM = 100%, DMSO = 0%)” is about -1.6, and the highest 2% start at about 21. The entries come from a sample that favours the highest values as a whole.

Test system: HEK293FT dCK*-IKZF1
Assay: relative growth recovery (pomalidomide 10 uM = 100%, DMSO = 0%); higher = more growth rescue (IKZF1 fusion degradation)
Conditions: compound concentration: 5 uM; AraC concentration: 0.3 uM; overnight pretreatment + 4 days AraC
Description: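 Growth recovery screen of the molecular-glue-like (Specs) library. HEK293FT cells expressing a dCK*-IKZF1 fusion (primary) or dCK* alone (counter) were pretreated overnight with compound at 5 uM, then given 0.3 uM AraC for 4 days. Hoechst nuclei were counted by imaging. Primary: normalised to pomalidomide (100%) and DMSO (0%), mean of 2 replicates. Counter: normalised to no-AraC (100%) and AraC+DMSO (0%), single replicate.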

SMILES | relative growth recovery [%]
Cc1cnc(Nc2cccc(C3CN(C(=O)C4CCOC4)CCO3)n2)s1 (stereo not drawn) | -8.06
COc1ccc(Cl)c2c1[nH]c1nc(SCC(=O)Nc3ccc(F)cc3)nnc12 | -2.51
CCCCCOC(=O)c1ccc(N2C(=O)c3ccc(Oc4ccc(N)cc4)cc3C2=O)cc1 | 1.57
Cc1cc(C)nc(NS(=O)(=O)c2ccc(/N=C3/NC(=O)CS3)cc2)n1 | -0.9
Cn1nccc1/C=C/C(=O)N1CCCC(c2csc(Nc3ccccn3)n2)C1 (stereo not drawn) | 40.9
CCOc1ccccc1OCC(=O)Nc1ccc(S(=O)(=O)Nc2ccccn2)cc1 | -1.77
COc1ccc2[nH]c3nc(SCC(=O)Nc4cc(Cl)ccc4OC)nnc3c2c1 | -18.5
COc1ccc2[nH]c(SCC(=O)Nc3ncccn3)nc2c1 | 1.53
CCCN1CC(C(=O)N2CCC(c3cccc(Nc4ncc(C)s4)n3)CC2)CC1=O (stereo not drawn) | -5.35
Cn1nccc1/C=C/C(=O)N1CCCC1c1csc(Nc2ccccn2)n1 (stereo not drawn) | 2.75
Cc1cnc(Nc2cccc(C3CN(C(=O)C4CCCC4)CCO3)n2)s1 (stereo not drawn) | -12.3
COc1cc(NS(=O)(=O)c2ccc(NC(=O)/C=C/c3ccco3)cc2)nc(OC)n1 | 1.19
Cc1cnc(Nc2cccc(C3(C(=O)NCCO)CCN(C(=O)C4CCCCC4)CC3)n2)s1 | -5.96
Cc1cnc(Nc2cccc(C3CCN(C(=O)CC4CCCCC4)CC3)n2)s1 | -13.5
Cc1ccnc(NS(=O)(=O)c2ccc(NC(=O)c3cccs3)cc2)n1 | 3.83
Cc1csc(Nc2cccc(C3CN(CC(=O)NCc4ccccn4)CCO3)n2)n1 (stereo not drawn) | 8.57
COc1ccc(NS(=O)(=O)c2ccc(N)cc2)nn1 | 3.75
Cc1csc(Nc2cccc(C3CCN(CC(=O)NCc4ccccn4)CC3)n2)n1 | -8.2
O=C(Cc1cccs1)Nc1ccc(Oc2ccc3c(c2)C(=O)N(c2ccc(O)cc2)C3=O)cc1 | -1.26
CC(C)N(C(=O)CN1CCOC(c2cccc(Nc3nccs3)n2)C1)C1CCCCC1 (stereo not drawn) | -2.24
Cc1nc(Nc2cccc(C3CCCN3C(=O)CCOc3cccc(F)c3)n2)sc1C (stereo not drawn) | 8.19
CC(C)(N)C(=O)N1CCC(CO)(c2cccc(Nc3ncc(-c4ccccc4)s3)n2)CC1 | -19.1
COc1cc(NS(=O)(=O)c2ccc(NC(=O)c3ccccc3C(=O)O)cc2)nc(OC)n1 | -4.23
CCCc1cnc(Nc2cccc(C3CCN(C(=O)C4CCCCN4C(=O)CN(C)C)CC3)n2)s1 (stereo not drawn) | -2.86

SMILES | relative growth recovery [%]
Cc1csc(Nc2cccc(C3CCCN3C(=O)c3ccc4[nH]c(C(C)C)nc4c3)n2)n1 (stereo not drawn) | 36.3
CC(=O)Nc1ccc(-c2csc(Nc3ccccn3)n2)cc1 | 2.7
Cc1ccc2[nH]nc(C(=O)N3CCCC3c3cccc(Nc4nc(C)cs4)n3)c2c1 (stereo not drawn) | -0.105
Cc1cc(C)c(C(=O)Nc2ccc(S(=O)(=O)Nc3cc(C)nc(C)n3)cc2)c(C)c1 | -1.16
COc1ccc(CCC(=O)N2CCOC(c3cccc(Nc4ncc(C)s4)n3)C2)cc1 (stereo not drawn) | 15.7
Cc1cc(C)nc(NS(=O)(=O)c2ccc(NC(=O)c3ccc(Cl)cc3Cl)cc2)n1 | -0.215
Cc1cnc(NC(=O)CN2CCC(c3cccc(Nc4ncc(C)s4)n3)CC2)s1 | -13.8
Cc1ccc(Nc2nc(C3CCCN3C(=O)/C=C/c3csc(C)n3)cs2)nc1 (stereo not drawn) | 0.31
Cc1cnc(Nc2cccc(C3CN(C(=O)C45CC6CC(CC(C6)C4)C5)CCO3)n2)s1 (stereo not drawn) | -2.75
Cc1ccn2cc(C(=O)N3CCCC3c3cccc(Nc4nc(C)c(C)s4)n3)nc2c1 (stereo not drawn) | 39.7
COc1cccc(OC)c1C(=O)N1CCOC(c2cccc(Nc3nc(C)cs3)n2)C1 (stereo not drawn) | 7.41
O=C(/C=C/c1ccco1)N1CCCC(c2csc(Nc3ccccn3)n2)C1 (stereo not drawn) | 18.9
O=C(Nc1ccc(S(=O)(=O)Nc2ncccn2)cc1)C(F)(F)F | 12.6
COC(C)(C)C(=O)N1CCCC(c2csc(Nc3ccc(C)cn3)n2)C1 (stereo not drawn) | 15.9
CCc1ccccc1OCC(=O)Nc1ccc(S(=O)(=O)Nc2nc(C)cc(C)n2)cc1 | -4.88
O=C(c1cccc2ncccc12)N1CCOC(c2cccc(Nc3nccs3)n2)C1 (stereo not drawn) | -7.12
CCCc1cnc(Nc2cccc(C3CCN(C(=O)Cn4c(CC(C)C)nc5ccccc54)CC3)n2)s1 | -2.13
COc1ccc(Cl)cc1C(=O)Nc1ccc(S(=O)(=O)Nc2nccc(C)n2)cc1 | -1.7
Cc1cc(C)nc(NS(=O)(=O)c2ccc(NC(=O)COc3ccc(Cl)cc3)cc2)n1 | 3.77
COCCC(=O)N1CCC(c2cccc(Nc3nc(C)c(C)s3)n2)CC1 | 9.99
O=C1CCC(N2C(=O)c3cccc(NC[C@H]4CC[C@H](C(=O)O)CC4)c3C2=O)C(=O)N1 (stereo partly drawn) | 50.3
Cc1cnc(Nc2cccc(C(C(=O)N(C)C)C3CCN(C(=O)C4CCCCC4)CC3)n2)s1 (stereo not drawn) | 1.65
Cc1csc(Nc2cccc(C3CN(C(=O)CCCc4ccc(F)cc4)CCO3)n2)n1 (stereo not drawn) | 25.2
CCC(Oc1ccccc1)C(=O)Nc1ccc(S(=O)(=O)Nc2ncccn2)cc1 (stereo not drawn) | 78.9
